Compounds with a hit are over-represented: about 4% of the library has one in this group of screens.
HIF-2a inh – blocks HIF-2a reporter activity; 786-0 RCC cells HIF-2a reporter, luciferase luminescence, overnight; inhibition, % at 18.8 µM; 360,000 compounds, 0.72% hits;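 active means inhibition of the luminescence signal of 40% or more relative to plate controls, in a single-dose primary screen at 18.75 µM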
Peg3 promoter – Peg3 promoter activity inhibition. HeLa PEG-Prom luciferase reporter, luminescence, overnight. inhibition, % at 20 µM. 360,000 compounds, 1.7% hits;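 active means inhibition of at least 50% at 20 µM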
CF NFkB inh – blocks PAF-induced NF-kB reporter in cystic fibrosis cells. inhibition, % at 5 µM. KKLEB NF-kB-GFP reporter, GFP fluorescence overnight. 360,000 compounds, 0.86% hits;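 active means at least 50% inhibition at 5 µM, scaled per plate between neutral and stimulator controls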;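 further: PAF is a Pseudomonas aeruginosa culture filtrate used as stimulus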
TWEAK Fn14 block – blocks TWEAK-Fn14 interaction in a reporter cell assay; TWEAK-stimulated Fn14 reporter cells, luciferase luminescence, 8 h; inhibition, % at 10 µM; 360,000 compounds, 2% hits; in the data active means inhibition above about 50%
TROY NFkB inh – blocks TROY-dependent signaling in reporter cells; Q293 LMP1-TROYcd NF-kB luciferase reporter, 4 h; inhibition, % at 10 µM; 360,000 compounds, 0.98% hits; AID 1347056;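 active means compounds whose plate-normalised and pattern-corrected inhibition of the luciferase reporter signal at the single screening dose is 50% or more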
KKLEB tox – reduces viability of KKLEB cystic fibrosis airway cells | KKLEB CF airway cells viability, ATPlite luminescence, overnight; active compounds read low; cells stimulated with P. aeruginosa culture filtrate | activity change (cytotoxicity), % at 5 µM | 360,000 compounds, 0.36% hits;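 active means corrected activity change at or below -50% at 5 µM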
Numbers stand for hits; n = inactive; x = no result shown.

SMILES	HIF-2a inh	Peg3 promoter	CF NFkB inh	TWEAK Fn14 block	TROY NFkB inh	KKLEB tox
COC(=O)c1cc(NC(=O)CN(C)Cc2ccccc2)cc(C(=O)OC)c1	n	n	n	86.0	n	n
Nn1c(SCC(=O)Nc2cccnc2Cl)nnc1-c1ccccc1	n	n	n	n	n	n
Cc1nn(CC(=O)NCCCN2CCC(Cc3ccccc3)CC2)c(=O)c2cc(-c3ccccc3)nn12	n	100	n	n	n	n
CC(C)CN1CCC(C(=O)NC(c2ccc(F)cc2)c2ccc3ccccc3n2)CC1 (configuration not stated)	n	n	n	n	n	n
Cc1cc(C(=O)CN2C(=O)C(=O)N(Cc3ccccc3)C2=O)c(C)n1-c1ccccc1F	n	n	n	n	n	n
CN1/C(=C\C(=O)COc2ccc3c(c2)OCO3)C(C)(C)c2ccccc21	n	n	n	63.7	69.0	n
CN(C)CCNC(=O)c1cccc(-c2cnc3c(NC=O)cc(/C=C/c4ccccc4)cn23)c1	n	97.5	n	n	n	n
Oc1[nH]c2ccccc2c1C=Nc1ccc2c(c1)OCCO2	n	n	n	n	81	n
Cc1c(C(=O)Nc2ccccc2)cnn1-c1ccccc1	n	n	n	n	n	n
CCOc1ccc(OCCC(=O)OCC(=O)N2CCN(S(=O)(=O)c3ccc(Cl)cc3)CC2)cc1	n	n	84.5	n	n	n
CC1OC(Nc2cccc3ccccc23)C(O)C(O)C1O (configuration not stated)	n	n	n	92.0	n	n
COc1ccc(F)cc1S(=O)(=O)Nc1cc2c3c(c1)CCN3C(=O)CC2	n	n	n	n	n	n
CC(C)C(NC(=O)C1CC(=O)N(Cc2ccccc2)C1)c1nc2ccccc2[nH]1 (configuration not stated)	n	n	n	n	n	n
CCN1Cc2c(/C=C/c3ccccc3)nc3ccc(OC)cc3c2N(c2cccc(Cl)c2)C1	n	101.0	n	n	n	n
Cc1ccc(S(=O)(=O)N2CCc3ccccc3C2)cc1	n	n	n	n	n	n
CCN(CC)c1ccc2c(O)cc(=O)oc2c1	n	n	n	85.5	n	n
Oc1ccc(Nc2nc(-c3ccc4ccccc4c3)cs2)cc1	n	n	n	76	n	n
Cc1ccccc1C(=O)NNS(=O)(=O)c1cccc([N+](=O)[O-])c1	n	n	n	n	n	n
CCCCn1c(N)c(N(CC(C)C)C(=O)CCNC(=O)c2ccc(Br)cc2)c(=O)[nH]c1=O	n	n	n	n	n	n
COc1ccc(-c2cnc3c(NC=O)cc(-c4ccc(F)cc4)cn23)cc1OC	n	n	65.8	n	n	-52.2
Cc1ccccc1-c1nc2sc3c(c2c(=O)n1N)CCCC3	n	n	n	70.6	77.2	n
O=C(CCCN1C(=O)/C(=C\c2ccccc2)SC1=S)Nc1ccc(O)cc1	61	83	n	n	n	n
O=C(OCc1ccccc1)c1ccc(NCc2cc(O)ccc2O)cc1	78	92	81	107	58	-56
CCc1nnc(NC(=O)CN2CCC(O)(c3ccccc3OC)CC2)s1	n	n	n	n	n	n
CCC(C)(C)NC(=O)CN(CC1CCCO1)C(=O)CNS(=O)(=O)c1ccccc1 (configuration not stated)	n	n	n	n	n	n
SMILES	HIF-2a inh	Peg3 promoter	CF NFkB inh	TWEAK Fn14 block	TROY NFkB inh	KKLEB tox
COc1ccccc1NS(=O)(=O)c1cccc(C(=O)N/N=C/c2c(CO)cnc(C)c2O)c1	n	n	n	n	n	n
COc1ccccc1-c1ccc2c(c1)C(C)(Cc1cc(Cl)ccc1C(F)(F)F)C(=O)N2 (configuration not stated)	n	78.5	n	n	n	n
COc1ccc2ccccc2c1-c1sc(Nc2ccccc2)n[n+]1-c1ccc(F)cc1	n	87	n	n	n	n
COc1ccccc1NS(=O)(=O)c1cc(NC(=O)c2ccc(Cl)nc2)ccc1Cl	n	50.2	n	101.9	71.5	n
O=C(Nc1nc(-c2ccc(Cl)cc2)cs1)NC1CCCCC1	n	n	n	68	58	n
O=C(O)c1ccccc1C(=O)Nc1ccc(Oc2ccccc2)cc1	n	n	n	58	n	n
Nc1ccccc1C=C1Cc2ccccc2C1=O	n	n	n	n	n	n
C/C=C/COC(=O)c1[nH]c2c(c1C)C(=O)CC(c1ccc(N(C)C)cc1)C2 (configuration not stated)	n	n	n	n	n	n
